Compound activity (PubChem BioAssay)
Shown are actives, neighbours in structure and some others; about 6.3% of the full set was active somewhere.
Gal4-VP16 FLuc: Gal4-VP16 reporter inhibition counter-screen; Drosophila S2 Gal4-VP16 UAS-luciferase, luminescence, 20 h; Potency, µM (top dose mostly 53.6 µM), without a hit: at the top dose activity, negative = inhibition, usual class: inhibitors; 310,000 compounds, 3.5% hits;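 also: Gal4-VP16 expression switched on by copper sulfate through the metallothionein promoter; % is scaled to controls: 0 for no effect and ±100 for the full control effect; nearly all actives have a fitted effect of over 50% in size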
RORgamma inh: inhibitors of mouse ROR gamma transcriptional activity; P51450; Drosophila S2 Gal4-RORgamma UAS-luciferase reporter, 20 h; Potency, µM (series often up to 53.6 µM), for inactives: at the highest dose activity change, negative = inhibition, most hits filed as inhibitors; 310,000 compounds, 5.4% hits; AID 2551; also: % is scaled to controls: 0 for no effect and ±100 for the full control effect; nearly all actives have a fitted effect of over 60% in size
Target sequence (P51450 whole entry, looked up, the tested form may be a part): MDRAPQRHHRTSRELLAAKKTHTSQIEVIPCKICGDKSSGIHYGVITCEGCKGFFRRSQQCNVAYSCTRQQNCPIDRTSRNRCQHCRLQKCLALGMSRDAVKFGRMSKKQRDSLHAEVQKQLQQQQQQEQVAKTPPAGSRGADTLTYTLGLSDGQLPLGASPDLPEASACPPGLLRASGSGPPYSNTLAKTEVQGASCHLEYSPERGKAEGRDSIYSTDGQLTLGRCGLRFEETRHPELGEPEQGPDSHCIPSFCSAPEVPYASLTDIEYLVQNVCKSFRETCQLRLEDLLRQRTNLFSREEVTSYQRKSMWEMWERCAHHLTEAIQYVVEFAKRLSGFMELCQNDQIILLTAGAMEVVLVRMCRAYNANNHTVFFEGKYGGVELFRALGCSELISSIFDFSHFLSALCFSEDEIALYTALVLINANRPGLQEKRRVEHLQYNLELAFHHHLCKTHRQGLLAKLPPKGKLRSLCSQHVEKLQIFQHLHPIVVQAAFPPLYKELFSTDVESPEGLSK
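Compounds are pin-transferred onto Drosophila Schneider cells expressing a copper-inducible Gal4–ROR gamma transactivation domain fusion. After 1 hr, copper sulfate is added to 700 uM final; luciferase is read 20 hr later.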
HepG2 tox: HepG2 cytotoxicity, counter-screen for TGF-b inhibitors | HepG2 CAGA-GFP viability, ATP luminescence, 18 h | Potency, µM (titrated, usually from 46.1 µM), without a hit: top-dose activity change, negative = cytotoxicity, usual class: cytotoxic | 410,000 compounds, 0.76% hits | AID 588856
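CellTiter-Glo luminescence gave cytotoxicity after 18 hours at 37 degrees C. The cells were HepG2 CAGA-GFP in 1% FBS DMEM, stimulated with 500 pg/mL TGF-beta after compound addition. %Activity was normalised to no-cell wells (complete cell-killing) and DMSO (no toxicity), and curves were fitted and classified.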
ATXN viability: cell viability loss in ATXN counter-screen. S2 cells (HEK-293 line with an ATXN2-luciferase reporter) viability, CellTiter-Fluor protease fluorescence, 24 h. Potency, µM (top dose mostly 56.7 µM), usual class: cytotoxic. 400,000 compounds, 0.49% hits. AID 651635; also: nearly all actives have a fitted effect of over 40% in size
TGFb inhibitor: TGF-b pathway inhibition. HepG2 CAGA-GFP TGF-b/SMAD3 reporter, GFP fluorescence, 18 h; TGF-beta stimulated, 500 pg/mL final. Potency, µM (doses to about 46.1 µM), for the others: top-dose activity, negative = inhibition, most hits filed as inhibitors. 410,000 compounds, 1.2% hits; also: % is scaled to controls: 0 for no effect and ±100 for the full control effect; nearly all actives have a fitted effect of over 65% in size
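Using HEPG2 CAGA-GFP reporter cells at 1000 cells/well, we pinned test compounds, stimulated with recombinant TGF-beta (500 pg/mL final) and measured total well GFP after 18 h.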
ATXN2 expr inh: inhibitors of ATXN2 expression; HEK-293 ATXN2-luciferase reporter, luminescence, 24 h; Potency, µM (doses to about 57 µM), inactives show at the top dose activity change, negative = inhibition, hits mostly inhibitors; 360,000 compounds, 0.72% hits; AID 1745845; also: % is scaled to controls: 0 for no effect and ±100 for the full control effect; nearly all actives have a fitted effect of over 55% in size
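ATXN2-luciferase reporter cells (luciferase flanked by upstream and downstream ATXN2 gene portions) were treated 24 h at 37 °C with compounds at up to 57 uM. SteadyGlo luminescence gave expression; GF-AFC fluorescence gave viability.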
An asterisk follows results filed as active; i = inactive; ? = inconclusive; nt = no result given; [ ] = another dose, or the depositor's remark. Calls follow the shape of the dose curve; as a rule, active = well fitted curve in the direction sought with a large enough effect; inconclusive = small, poorly fitted or top-dose-only effect, or another doubt; inactive = no such curve, though single readings can be large; an effect the other way counts as inactive or inconclusive. Potency is read from the fitted curve at half-maximal effect.

SMILES | Gal4-VP16 FLuc | RORgamma inh | HepG2 tox | ATXN viability | TGFb inhibitor | ATXN2 expr inh
CC(C)OP(=O)(OC(C)C)/C(C=O)=N\Nc1ccc([N+](=O)[O-])cc1 | -26.0% | 44.9% | -81.4% | 28.2µM* | ? | nt
COc1ccc(-n2c(=S)[nH]c3cc(C(=O)N4CCN(c5ccccc5)CC4)ccc3c2=O)cc1 | ? | 10µM* | -14.8% | i | -2.5% | 3.1%
CCCCNC(=S)NC1CCCC1 | 17.8µM* | 10µM* | -14.7% | i | -22.1% | -0.2%
CCc1ccc(-n2c(SCC(=O)c3ccc4c(c3)NC(=O)CO4)nc3ccccc3c2=O)cc1 | -1.0% | 2.51µM* | -1.3% | i | -7.8% | -15.6%
Nc1nc2ccc(Cl)cc2o1 | nt | nt | -18.6% | ? | 5.2% | 3.0%
Cc1cc2cc(CNC(=O)c3ccc(Br)o3)ccc2[nH]1 | 0.8% | -15.2% | -2.0% | i | 5.8% | -1.3%
O=C(NCC1Cc2cc(F)cc(-c3cnccn3)c2O1)c1cccc(Cl)c1 (centres undefined) | nt | nt | nt | i | nt | nt
COc1ccc(C)cc1S(=O)(=O)NCCC1=CCCCC1 | 11.2µM* | -11.0% | 2.6% | i | -25.6% | -3.9%
COc1ccc(C2CC2/C(=N/O)c2ccccc2)cc1 (centres undefined) | -2.3% | 21.7% | 23.6% | i | 19.4% | 30.5%
COC(=O)C1=C(C(=O)OC)SC2(S1)C(C(=O)OC)=C(C(=O)OC)SC1=C2c2cccc(C)c2NC1(C)C | ? | 5.62µM* | -11.2% | i | ? | -9.3%
COc1ccc(OCCCn2cc(/C=C3/C(=N)N4C=C(C)SC4=NC3=O)c3ccccc32)cc1 | 1.58µM* | 0.794µM* | 6.7% | i | 5.1% | -3.7%
COc1ccc2sc(N(CCN(C)C)C(=O)/C=C/c3cccs3)nc2c1 | 0.3% | -31.0% | 20µM* | ? | ? | nt
CC(C)N(Cc1ccccc1)C(=S)NC1CCCCC1 | ? | 12.6µM* | 0.5% | i | -16.5% | 3.1%
O=C1NC(c2ccccn2)Nc2sc3c(c21)CCC3 (centres undefined) | ? | 14.1µM* | -21.6% | i | ? | -21.0%
Cc1ccccc1C(=O)N/N=C/c1ccccn1 | ? | 10µM* | 2.5% | i | -7.1% | -19.6%
CCCn1c(C(C)Nc2nc(-c3ccc(C)cc3)cs2)nc2cc(Cl)c(Cl)cc21 (centres undefined) | -8.5% | 11.2µM* | -38.4% | i | ? | 0.4%
CCCOc1cc(C)c(S(=O)(=O)NC2CC(C)(C)NC(C)(C)C2)cc1C | 0.3% | 4.9% | 11.2µM* | i | ? | 2.5%
O=C(N/N=C/c1cccs1)c1n[nH]c2c1CCCC2 | 7.94µM* | 5.01µM* | -45.6% | i | 5.9% | 15µM*
CCC[C@@H](CNC)NC[C@H](Cc1ccccc1)NCCCCc1ccccc1 | 0.6% | -34.3% | -123.4% | nt | ? | 25.1µM*
CCC(CC)c1nnc(NC(=O)c2cc(C(=O)OC)cc([N+](=O)[O-])c2)s1 | ? | 7.08µM* | -8.5% | i | -5.6% | -20.2%
COc1cc(C(=O)NC(c2ccc(Cl)cc2)c2cc(Cl)c3cccnc3c2O)cc(OC)c1OC (centres undefined) | nt | nt | -17.0% | ? | -8.3% | ?
CCC(=O)Nc1nonc1-c1nc2ccccc2n1CCC(C)C | -16.3% | -35.8% | -18.3% | i | 3.9% | -9.3%
Cc1ccc(C(=O)NCCc2ccncc2)cc1 | -13.0% | -14.2% | -4.7% | i | 1.5% | 24.1%
COc1cc(/C=C(\C#N)c2nc3ccccc3[nH]2)ccc1OCc1cccc(C(F)(F)F)c1 | nt | nt | -44.2% | i | ? | -5.7%
Cc1ccccc1NC(=S)NCc1ccc2[nH]c3c(c2c1)CCCC3 | 3.55µM* | 1.58µM* | -55.7% | ? | ? | ?
SMILES | Gal4-VP16 FLuc | RORgamma inh | HepG2 tox | ATXN viability | TGFb inhibitor | ATXN2 expr inh
Fc1cc(F)cc(Nc2nc(Cl)nc(NC3CCCC3)n2)c1 | nt | nt | -59.6% | 25.1µM* | ? | ?
Cc1ccc(-c2cc(C(=O)NN=C3CCCC3)c3ccccc3n2)cc1 | ? | 12.6µM* | -20.3% | i | 2.6% | -15.4%
COc1ccc(C(=O)COC(=O)c2cc(-c3ccccc3)nc3c(C)cccc23)cc1 | nt | nt | -36.2% | i | 17.4% | 1.2%
COc1ccc(Cl)cc1NC(=O)CSc1nnc2[nH]c(=O)cc(-c3ccccc3)n12 | nt | nt | 4.4% | nt | 3.9% | nt
Oc1ccc(/C=N/NC(=S)NCCN2CCOCC2)c(O)c1 | -9.7% | 12.6µM* | -1.1% | i | 2.0% | nt
COc1cc(/C=C/C(=O)N2CCN(C(=O)/C=C/c3cc(OC)c(OC)c(OC)c3)CC2)cc(OC)c1OC | 3.6% | -11.2% | 6.2% | i | 2.1% | 41.5%
Cc1cccc(Cc2cnc(N3C(=N)SC(c4ccccc4)C3=O)s2)c1 (centres undefined) | 1.26µM* | ? | -9.2% | ? | ? | -26.1%
COCCCn1cn[nH]c1=S | 5.7% | -22.2% | -23.5% | i | 2.4% | -33.4%
CN1C(=O)c2ccccc2C1=O | nt | nt | nt | ? | nt | 23.2%[116 µM]
CCOC(=O)CSCc1nc(-c2ccc(Cl)cc2)oc1C | ? | 10µM* | -18.7% | i | -9.2% | -16.5%
Cc1cc(Cl)ccc1NC(=S)Nc1ccccn1 | 1.26µM* | 1µM* | -33.4% | i | ? | 10.1%
Nc1c([N+](=O)[O-])cc2c3c(cccc13)CC2 | nt | nt | -21.7% | ? | -7.1% | 0.0%
COCCCn1c(-c2ccc(Cl)cc2)n[nH]c1=S | 12.6µM* | 17.8µM* | -19.9% | i | 4.7% | -3.4%
CC1(C)N=C(N)N=C(N)N1c1ccc(OCC(=O)N2CCOCC2)c(Cl)c1 | nt | nt | 0.1µM* | i | -5.2% | nt
Cc1ccc(Cn2c(CNC(=O)c3ccccc3Br)nc3cccnc32)cc1 | nt | nt | -12.7% | nt | -10.0% | nt
NC(=O)c1cc(S(=O)(=O)N2CCOCC2)cs1 | -8.6% | -19.0% | 2.7% | i | 3.3% | nt
COc1ccc(C(=O)N2CCCCC2CCN2CCCCC2)cc1 (centres undefined) | nt | nt | 1.1% | nt | -11.0% | nt
CCc1ccc(C=O)cc1 | nt | nt | -4.0% | nt | -2.4% | nt
COc1ccc(-c2nc(C)c(CCNC(=O)C(=O)Nc3cccc(F)c3)s2)cc1OC | nt | nt | -2.7% | i | -0.7% | 13.2%
Cc1ccc([C@H]2C[C@H](O)[C@@H](n3cc(COC(=O)c4ccccc4)nn3)CN2C(=O)c2cccs2)cc1 | nt | nt | -39.2% | i | -0.6% | 6.4%
Cc1cc(C)c(NS(=O)(=O)c2ccc(-c3cnc(C4CC4)o3)cc2)c(C)c1 | nt | nt | -67.3% | ? | 1.41µM* | -31.0%
CCN(CC)c1cc(C)c2cc(NC(=O)c3cc(OC)cc(OC)c3)ccc2n1 | nt | nt | -26.7% | nt | ? | 17.8µM*
NC(=O)NNc1ncc(C(F)(F)F)cc1Cl | -12.4% | 6.7% | 3.4% | i | 4.6% | nt
CN(C)CCCn1c(=O)n(CCc2ccccc2)c(=O)c2c3c(sc21)CCCCC3 | -16.5% | -11.5% | -8.2% | i | 12.9% | nt
COCCSc1nnc(NC(=O)COC)s1 | 13.9% | -32.0% | 15.5% | i | -10.8% | 2.1%
CC(C)CN(CC(C)C)S(=O)(=O)N1CCC(C(=O)NC2CCCCCCC2)CC1 | -0.9% | 12.1% | -30.5% | i | -16.6% | -15.6%
COc1ccc(N=C2C(=Nc3ccc(OC)cc3)N(c3ccc(OC)cc3)C(=S)N2c2ccccc2)cc1 | 22.9% | 14.2% | -10.9% | ? | -18.9% | 30.3%
O=C(Nc1ccc(F)cc1)C1CCCCC1 | -10.6% | 10.4% | 2.4% | i | -0.5% | 4.9%
